High-throughput results as filed in PubChem BioAssay.
VHR inh color – inhibitors of human VHR1 phosphatase (DUSP3); inhibition, % at 20 µM; AID 1992; 0.7% of 50,000 active; recombinant VHR phosphatase, colorimetric substrate read-out; P51452; in the data active = inhibition above about 60%
Target sequence (P51452 whole entry, looked up): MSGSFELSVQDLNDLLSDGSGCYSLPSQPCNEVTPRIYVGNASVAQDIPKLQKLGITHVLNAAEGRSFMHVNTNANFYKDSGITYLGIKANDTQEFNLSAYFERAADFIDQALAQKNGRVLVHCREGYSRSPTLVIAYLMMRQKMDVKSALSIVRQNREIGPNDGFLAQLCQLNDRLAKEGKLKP
Each line names hits and unclear results; the compound was inactive in the other large screens. This is one part of a sample in which hits are shown more often than they occur.

Cc1cccc(NC(=O)/C(C#N)=C/c2cn(CC(=O)Nc3ccccc3)c3ccccc23)c1C	none
Nc1ccc(Oc2ccc(N)c(N)c2)cc1N	VHR inh color 75
Cc1ccc(/C=N/N=C2\NC(=O)C(C)S2)cc1 (centres undefined)	none
CCOC(=O)C(CCOc1ccc(C)cc1C)C(=O)OCC	none
CC(NC(=O)c1ccccc1)C(=O)OCC(=O)Nc1ccc(S(N)(=O)=O)cc1 (centres undefined)	none
COc1cc(/C=C2/C(=N)N3N=C(C(C)C)SC3=NC2=O)cc(Cl)c1OCCOc1ccccc1	none
CC1CCc2c(sc(NC(=O)c3ccccc3)c2C(N)=O)C1 (centres undefined)	none
CCOc1ccc(N2C(=O)/C(=C/c3ccc(I)o3)C(=O)NC2=S)cc1	VHR inh color 85
N#C/C(=C\c1ccc(-c2ccc3c(c2)COC3=O)o1)c1nc2ccccc2[nH]1	VHR inh color 64
COc1ccc(S(=O)(=O)N/N=C/c2ccc3c(c2)OCO3)cc1	none
Cc1ccc(C)n1-c1ccc(Cl)c(C(=O)O)c1	none
Cc1c(C(=O)NCCO)c(-c2ccccc2)nn1-c1ccccc1	none
Nc1ccc(Oc2ccc(N)cc2)cc1	none
O=C(NCc1ccccn1)C(Sc1ccccc1)c1ccccc1 (centres undefined)	none
NC(=O)c1c(NC(=O)c2ccccc2[N+](=O)[O-])sc2c1CCCCCC2	none
COc1ccc(C2=C(/C=C3\SC(=S)NC3=O)C(c3ccccc3)c3ccccc3O2)cc1OC (centres undefined)	none
C=CCSC1=C(C#N)C2(CCCCC2)C(C#N)C(=O)N1 (centres undefined)	none
CCOC(=O)c1c(-c2ccccc2)nn(-c2ccccc2)c1C	none
Cc1ccc(N2NC(=O)/C(=C\c3cccc([N+](=O)[O-])c3)C2=O)cc1	none
CC(=O)N/N=C\c1cc(C)cc(/C=N\NC(C)=O)c1O	none
Cc1ccc(C2CC(C(F)(F)F)n3ncc(C(=O)N4CCN(c5ccc(F)cc5)CC4)c3N2)cc1 (centres undefined)	none
Cc1ccc(S(=O)(=O)/N=C(/Nc2ccc(C)c(Cl)c2)Nc2nc(C)cc(C)n2)cc1	none
CCOC(=O)c1c(NC(=O)c2ccccc2OCC)sc(C)c1C	none
CCOc1cc(C2Nc3cc(C)c(C)cc3NC3=C2C(=O)CC(C)(C)C3)cc([N+](=O)[O-])c1O (centres undefined)	VHR inh color 118
Cc1ccnc(NC(=O)COc2ccc(Cl)c(C)c2)c1	none
O=C(O)c1cc(-c2cccc([N+](=O)[O-])c2)nc2ccccc12	none
COc1ccc(Cl)cc1/C=C1/C(=O)NN(c2cccc(Br)c2)C1=O	none
COc1ccc(-c2noc(COc3ccccc3C)n2)cc1	none
COc1cc(OC)cc(C(=O)Nc2sc3c(c2C(N)=O)CCC(C)C3)c1 (centres undefined)	none
C=CCN1C(=O)/C(=C\c2ccc(-c3cccc([N+](=O)[O-])c3)o2)C(=O)NC1=S	none
C=CCN1C(=O)/C(=C\c2cn(C)c3ccccc23)C(=O)NC1=S	none
Cn1c(O)c(C=NCC2CCN(C(=S)Nc3ccccc3)CC2)c(=O)n(C)c1=O	none
CCOc1cc(C=C2C(=O)NC(=O)NC2=O)ccc1OCc1ccc(Cl)cc1	none
COc1ccc(CNCc2ccc3ccccc3c2)cc1OC	none
Cc1cc(=O)oc2c(C)c3occ(-c4ccccc4)c3cc12	none
CCOc1cc(C=C2C(=O)NC(=O)NC2=O)ccc1OCc1ccccc1	none
COc1cccc(NC(=O)C2(C)CC3c4ccccc4C2c2ccccc23)c1 (centres undefined)	none
Cc1ccc(N2C(=O)/C(=C\c3ccc(-c4ccc(Cl)c(C(=O)O)c4)o3)C(=O)NC2=S)cc1	none
CC(C)(C)c1ccc(/C=C/C(=O)Nc2ccc([N+](=O)[O-])cc2)cc1	none
CCC1=NN2C(=N)/C(=C/c3ccc(OCCOc4cccc(OC)c4)c(OC)c3)C(=O)N=C2S1	none
CCOc1ccc(S(=O)(=O)N(CC(=O)NC2CCCCC2)c2ccc(C)cc2)cc1	VHR inh color 90.2
O=C1NN(c2ccccc2)C(=O)/C1=C/c1ccc(-c2cccc([N+](=O)[O-])c2)o1	none
O=C(NCc1cccnc1)c1ccc(C#Cc2ccccc2)cc1	none
COc1cccc2c1NC(c1cccc3ccccc13)C1CC=CC21 (centres undefined)	VHR inh color 88
CCC(C)C(NC(=S)Nc1ccccc1)C(=O)O (centres undefined)	VHR inh color 98
O=[N+]([O-])c1ccc(OCC(O)CN2CCOCC2)cc1 (centres undefined)	none
CCCC1=NN2C(=N)/C(=C/c3ccc(OCc4ccccc4Cl)cc3)C(=O)N=C2S1	none
O=C1NC(=S)NC(=O)C1=Cc1ccc(-c2ccc(C(=O)O)cc2)o1	VHR inh color 89
C=CCC(C(=O)c1ccccc1)C(=O)C(C)(C)OC (centres undefined)	none
CCC(C)c1ccc(NC(=O)/C=C/c2cccc([N+](=O)[O-])c2)c(O)c1 (centres undefined)	none
Cc1cc(/C=C2/SC(=S)NC2=O)c(C)n1-c1cccc(Cl)c1	VHR inh color 94.8
COc1ccc(CC2S/C(=N\N=C\c3ccc(C(C)C)cc3)NC2=O)cc1 (centres undefined)	none
COc1cccc(N2C(=O)CC(N3CCC(C)CC3)C2=O)c1 (centres undefined)	none
Cc1cc(C)cc(-n2c(C)cc(C=C3SC(=S)NC3=O)c2C)c1	none
Cc1ccc(S(=O)(=O)N2CCN(C(=O)COc3ccc(Cl)cc3)CC2)cc1	VHR inh color 87
Cc1[nH]c2ccccc2c1/C=C/c1nc2ccccc2c(=O)n1-c1ccc([N+](=O)[O-])cc1	none
O=C1/C(=C\c2ccc(-c3ccc([N+](=O)[O-])cc3)o2)SC(=S)N1c1ccc(O)cc1	none
N#CC1=C(SCc2ccccc2)NC(=O)C(C#N)C12CCCCC2 (centres undefined)	none
COc1ccc(CC(=O)Nc2ccc(C(C)=O)cc2)cc1OC	none
CC(C)C1S/C(=N/N=C/c2ccc(O)cc2)NC1=O (centres undefined)	VHR inh color 93
O=C(Nc1ccc(-c2nc3ccccc3s2)c(O)c1)c1cc2ccccc2o1	none
C=CCN1C(=O)/C(=C\c2ccc(C)o2)C(=O)NC1=S	none
O=C1NC(=S)N(c2ccccc2F)C(=O)/C1=C/c1ccc(I)o1	VHR inh color 86
COc1ccc(/C=C(/C#N)C(N)=O)c2ccccc12	none
Cc1ccc(N2NC(=O)/C(=C\c3ccco3)C2=O)cc1C	none
CN1C(=O)NC(=O)/C(=C\c2cc(Cl)c(O)c(Cl)c2)C1=O	none
Cc1c(C)c2ccc(OC(C)C)cc2oc1=O	none
O=C(COc1ccc(Cl)cc1Cl)OCc1ccccc1	none
COc1cc(C2Nc3cc(C)c(C)cc3NC3=C2C(=O)CC(C)(C)C3)cc(Br)c1OC (centres undefined)	none
COc1ccc(C(=O)Nc2sc3c(c2C#N)CCCCC3)cc1	none
Cc1ccc(/C=C2\SC(=S)N(CC(C)C)C2=O)o1	VHR inh color 87
Cc1ccc(C(=O)Nc2c(C(=O)N3CCC(Cc4ccccc4)CC3)cnn2-c2ccccc2)cc1	none
Cc1ccc(/C=C2/SC(=S)N(CCC(=O)O)C2=O)o1	none
Cc1ccc(C)n1-c1cc(C(=O)O)ccc1Cl	VHR inh color 83.0
O=C(COc1ccc(Cl)cc1)Nc1nc(-c2ccc(Cl)cc2)cs1	none
O=C(Nc1nccs1)C1(c2ccccc2)CC1(Cl)Cl (centres undefined)	none
CCN(CC)S(=O)(=O)c1cc(C(=O)c2ccc(Br)cc2)ccc1C	none
COc1cc(C=Nc2ccc(Nc3ccccc3)cc2)ccc1OCc1ccccc1	none
C=CCOc1ccc(/C=C2/C(=O)NC(=S)N(CC=C)C2=O)cc1OCC	none
COc1ccc(Cl)cc1NC(=O)c1cc(-c2cccs2)nc2ccccc12	none
CCOC(=O)c1c(N)sc2c1CCC(c1ccccc1)C2 (centres undefined)	VHR inh color 94
